Laboratory results taken from PubChem BioAssay.
The source made the active and inactive calls. Unless noted, no rule for the calls is given here.

Legend:
[1] = HepG2 liver cancer cell viability effects, profiling panel, resazurin fluorescence, 24 h, PK04 Diversity Set (AID 1172); conditions: higher = more signal
[2] = basal S. cerevisiae growth modulation, no modifier, primary screen, OD600, strain BY4716, 24 h, basal condition (AID 1173); conditions: OD600, 24 h, higher = more signal, called active from +8 up or from −8 down
[3] = MM1S myeloma cell viability, profiling panel, resazurin fluorescence, basal, 24 h, PK04 Diversity Set (AID 1174); conditions: higher = more signal, called active from +8 up or from −8 down;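 also: MM1S multiple myeloma cell line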
[4] = target: Dihydroorotate dehydrogenase (quinone), mitochondrial (Plasmodium falciparum (isolate 3D7)) (UniProt Q08210); assay: PfDHODH enzyme inhibitors, primary screen, biochemical, C-terminal His tag, absorbance 600 nm (AID 1175); conditions: DCIP absorbance 600 nm, higher = more signal, called active from +8 up or from −8 down;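 also: recombinant parasite enzyme with a five histidine tag at its C terminus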
Dihydroorotate dehydrogenase (quinone), mitochondrial (Plasmodium falciparum (isolate 3D7)), sequence (Q08210 whole entry, looked up): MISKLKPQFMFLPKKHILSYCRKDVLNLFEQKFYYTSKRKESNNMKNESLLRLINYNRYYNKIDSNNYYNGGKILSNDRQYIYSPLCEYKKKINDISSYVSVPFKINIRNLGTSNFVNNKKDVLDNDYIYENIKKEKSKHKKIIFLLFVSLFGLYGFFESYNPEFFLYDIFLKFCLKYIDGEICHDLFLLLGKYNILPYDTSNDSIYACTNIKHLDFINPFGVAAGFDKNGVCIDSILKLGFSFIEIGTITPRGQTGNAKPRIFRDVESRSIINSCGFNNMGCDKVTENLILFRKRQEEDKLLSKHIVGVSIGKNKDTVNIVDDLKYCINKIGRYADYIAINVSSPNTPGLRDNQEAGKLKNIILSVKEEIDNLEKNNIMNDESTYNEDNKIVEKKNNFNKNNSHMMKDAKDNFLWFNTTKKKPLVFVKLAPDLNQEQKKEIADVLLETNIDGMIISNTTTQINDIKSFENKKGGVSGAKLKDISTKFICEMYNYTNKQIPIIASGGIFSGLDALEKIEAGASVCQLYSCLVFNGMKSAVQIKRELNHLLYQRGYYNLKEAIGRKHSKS

[5] = P. aeruginosa biofilm formation inhibitors, primary screen, strain PAO1, LB-PBS medium, absorbance 600 nm (AID 1176); conditions: P. aeruginosa PAO1 growth/biofilm, A600, 12 h; higher = more signal
[6] = S. cerevisiae RM11-1a growth modifiers, primary screen, strain RM11-1a, OD600, basal, 24 h (AID 1177); conditions: OD600, 24 h, higher = more signal, called active from +8 up or from −8 down;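 also: cultures grown under basal conditions with no added stressor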
[7] = E. coli acrAB mutant growth effects, primary screen, E. coli filamentation inducers, strain DRC39, OD650, 24 h (AID 1178); conditions: higher = more signal, called active from +8 up or from −8 down;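 also: growth measured as culture turbidity by optical density at 650 nm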
[8] = E. coli acrAB mutant growth effects, primary screen, E. coli filamentation inducers, strain DRC39, OD650, 48 h (AID 1179);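 also: screen aims at cell division blockers that make cells filament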; conditions: E. coli DRC39 delta-acrAB growth, higher = more signal, called active from +8 up or from −8 down
[9] = RPMI8226 myeloma cell viability, profiling panel, resazurin fluorescence, basal, 24 h, PK04 Diversity Set (AID 1180); conditions: higher = more signal;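 also: RPMI8826 multiple myeloma cell line at 5000 cells per well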
[10] = target: E3 ubiquitin-protein ligase XIAP (Homo sapiens) (UniProt P98170); assay: XIAP binders, primary screen, biophysical, small-molecule microarray, fluorescence 635 nm (AID 1181); conditions: small-molecule microarray binding, higher = more signal;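 also: score merges 667 nm emission and signal to noise over triplicate slides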
E3 ubiquitin-protein ligase XIAP (Homo sapiens), sequence (P98170 whole entry, looked up): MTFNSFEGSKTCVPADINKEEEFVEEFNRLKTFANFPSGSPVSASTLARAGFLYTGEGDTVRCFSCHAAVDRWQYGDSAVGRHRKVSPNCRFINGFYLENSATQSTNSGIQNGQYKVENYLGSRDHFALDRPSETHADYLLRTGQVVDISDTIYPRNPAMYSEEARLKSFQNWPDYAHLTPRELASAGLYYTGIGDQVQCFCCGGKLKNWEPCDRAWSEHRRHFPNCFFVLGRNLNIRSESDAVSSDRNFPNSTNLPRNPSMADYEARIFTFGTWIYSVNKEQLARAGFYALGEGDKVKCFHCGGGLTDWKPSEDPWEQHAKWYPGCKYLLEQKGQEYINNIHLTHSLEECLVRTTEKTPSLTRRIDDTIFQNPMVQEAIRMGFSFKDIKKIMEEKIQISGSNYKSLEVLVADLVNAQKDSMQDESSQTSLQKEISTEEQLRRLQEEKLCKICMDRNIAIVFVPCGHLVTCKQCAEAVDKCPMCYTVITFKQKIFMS

[11] = test system: XIP peptide (Xip251-270) binding; assay: small-molecule binders of XIP peptide, primary screen, biochemical, small-molecule microarray, fluorescence 635/667 nm, 0.1 µg/mL protein (AID 1182); conditions: fluorescent protein binding, 635 nm, higher = more signal, called active from +8 up or from −8 down
XIP peptide (Xip251-270) = assay: small-molecule binders of XIP peptide, primary screen, biochemical, small-molecule microarray, fluorescence 635/667 nm, 0.5 µg/mL protein (AID 1183); conditions: small-molecule microarray binding, fluorescence 635 nm; higher = more signal
[12] = Plasmodium falciparum growth inhibition, primary screen, strain 3D7, DAPI fluorescence, 100 nL (AID 1184);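 also: parasites grown inside human red blood cells in medium with human serum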; conditions: P. falciparum 3D7 growth, 3 d, higher = more signal
[13] = target: Homeobox protein Hox-A13 (Mus musculus) (UniProt Q62424); assay: inhibitors of HoxA13-DNA binding, primary screen, biochemical, fluorescence polarization, labeled oligonucleotide (AID 1185); conditions: 15 min, higher = more signal, called active from +8 up or from −8 down
Homeobox protein Hox-A13 (Mus musculus), sequence (Q62424 whole entry, looked up): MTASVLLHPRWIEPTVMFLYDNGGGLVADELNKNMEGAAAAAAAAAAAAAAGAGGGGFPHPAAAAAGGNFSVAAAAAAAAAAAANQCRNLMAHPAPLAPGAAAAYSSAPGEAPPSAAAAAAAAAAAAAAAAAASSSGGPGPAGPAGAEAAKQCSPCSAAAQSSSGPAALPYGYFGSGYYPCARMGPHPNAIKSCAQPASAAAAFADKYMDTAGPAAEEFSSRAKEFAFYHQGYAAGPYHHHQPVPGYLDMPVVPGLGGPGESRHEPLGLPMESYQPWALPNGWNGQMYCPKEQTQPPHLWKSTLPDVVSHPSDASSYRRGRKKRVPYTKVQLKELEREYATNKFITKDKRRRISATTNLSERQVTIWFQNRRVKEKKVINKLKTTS

[14] = inhibitors of hydroxyurea-induced Chk1 phosphorylation, primary screen, imaging, HeLa, phospho-Chk1 antibody, percent positive cells (AID 1186); conditions: hydroxyurea-induced phospho-Chk1 immunofluorescence imaging, higher = more signal
[15] = inhibitors of hydroxyurea-induced Chk1 phosphorylation, primary screen, imaging, HeLa, phospho-Chk1 nuclear intensity (AID 1187); conditions: hydroxyurea-induced phospho-Chk1 immunofluorescence imaging, higher = more signal

SMILES	z-score [1]	z-score [2]	z-score [3]	composite z-score [4]	z-score [5]	z-score [6]	z-score [7]	z-score [8]	z-score [9]	composite z-score [10]	composite z-score [11]	composite z-score (XIP peptide (Xip251-270))	z-score [12]	z-score [13]	z-score [14]	z-score [15]
O=C(NCCN1CCOCC1)[C@@H]1c2ccccc2C(=O)N(Cc2ccccc2C(F)(F)F)[C@H]1c1ccc(CO)cc1	0.846	-0.139 (inactive)	1.17 (inactive)	-0.899 (inactive)	-0.342 (inactive)	-0.276 (inactive)	0.394 (inactive)	0.192 (inactive)	1.44	0.0487	0.3 (inactive)	0.777	-1.16	-3.55 (inactive)	0.126 (inactive)	0.371 (inactive)
COc1cc(C(O)C2C=CC3C(=O)N(c4ccccc4)C(=O)C3N2Nc2ccccc2)cc(OC)c1OC (stereo not drawn)	-0.945	-7.58 (inactive)	-0.191 (inactive)	0.484 (inactive)	1.11 (inactive)	0.499 (inactive)	-0.393 (inactive)	-0.433 (inactive)	-0.977	0.0845	1.1 (inactive)	0.746	0.808	-3.96 (inactive)	-0.153 (inactive)	-0.522 (inactive)
CC(C)=CCCC(C)=CC(O)C1C=CC2C(=O)NC(=O)C2N1Nc1ccccn1 (stereo not drawn)	-1.33	0.386 (inactive)	-0.58 (inactive)	0.242 (inactive)	1.55 (inactive)	-0.881 (inactive)	-0.222 (inactive)	0.528 (inactive)	-0.754	0.0602	0.113 (inactive)	0.628	0.563	-4.67 (inactive)	0.282 (inactive)	-0.0205 (inactive)
NCCCCCCNC(=O)[C@@H]1C[C@@H]2C(=O)N3CCC[C@H]3C(=O)N2[C@@H]1c1cccc(OCCO)c1	0.158	-1.44 (inactive)	0.711 (inactive)	0.101 (inactive)	-1.23 (inactive)	-0.853 (inactive)	0.699 (inactive)	0.768 (inactive)	-0.0931	-0.0172	2.08 (inactive)	0.2	-0.772	-4.9 (inactive)	-0.705 (inactive)	-0.405 (inactive)
COC(=O)[C@@]1(Cc2ccc(OC)cc2)[C@H]2c3cc(C(=O)N4CCCC4)n(Cc4c(CO)[nH]cc(C)c4=O)c3C[C@H]2CN1C(=O)c1ccccc1	0.229	0.684 (inactive)	0.421 (inactive)	-1.21 (inactive)	0.548 (inactive)	0.124 (inactive)	0.153 (inactive)	1.17 (inactive)	0.572	0.477	1.1 (inactive)	0.523	-1.56	-5.39 (inactive)	-0.166 (inactive)	0.0081 (inactive)
C[C@@H]1ON(c2ccc(I)cc2)[C@H](c2cccc(NC(=O)OCC3c4ccccc4-c4ccccc43)c2)[C@H]1C(=O)N1C(=O)OC[C@H]1Cc1ccccc1	0.742	-1.04 (inactive)	0.965 (inactive)	0.14 (inactive)	0.13 (inactive)	0.774 (inactive)	1.32 (inactive)	0.818 (inactive)	1.06	-0.412	-0.283 (inactive)	0.771	-1.27	2.16 (inactive)	0.095 (inactive)	0.0287 (inactive)
C#CCN1[C@@H](Cc2ccccc2)C(=O)O[C@H](Cc2ccccc2)[C@@H]1/C=C/C1CC1	0.642	-0.236 (inactive)	1.56 (inactive)	0.0255 (inactive)	-0.565 (inactive)	0.0761 (inactive)	1.37 (inactive)	1.06 (inactive)	1.62	-0.208	-0.157 (inactive)	0.5	-1.18	-0.571 (inactive)	-0.352 (inactive)	-0.267 (inactive)
COC(=O)[C@]1(CCC(=O)OC(C)(C)C)N=C(c2ccc(OCCCO)cc2)O[C@@H]1c1ccccc1N=[N+]=[N-]	-0.223	0.887 (inactive)	-2.56 (inactive)	0.878 (inactive)	1.31 (inactive)	2.29 (inactive)	0.844 (inactive)	0.182 (inactive)	-2.15	0.0037	-0.194 (inactive)	0.633	-1.98	-2.21 (inactive)	0.0989 (inactive)	0.562 (inactive)
CCCC[C@H]1OB(O)C[C@H]2C1=C(COc1ccccc1)C[C@H]1C(=O)C=CC(=O)[C@H]12	-0.149	-5.19 (inactive)	-0.286 (inactive)	-0.973 (inactive)	0.531 (inactive)	-0.179 (inactive)	1.78 (inactive)	0.715 (inactive)	0.262	0.0264	0.0738 (inactive)	-0.114	-0.948	-5.45 (inactive)	-0.177 (inactive)	-0.274 (inactive)
C=CCC(OC(C)=O)[C@@H]1[C@@H](N(Cc2cc3ccccc3o2)C(=O)Cc2ccc(OC)cc2)c2cc(OCCCO)ccc2N1C(=O)c1ccc2ccccc2n1 (stereo partly drawn)	-1.11	-0.791 (inactive)	0.472 (inactive)	0.278 (inactive)	0.268 (inactive)	-0.266 (inactive)	0.945 (inactive)	0.346 (inactive)	-0.0391	-0.058	-0.206 (inactive)	-0.454	-2.17	-2.1 (inactive)	0.16 (inactive)	0.158 (inactive)
COC(=O)[C@@]1(Cc2ccc(F)cc2)[C@H]2c3cc(C(=O)N4CCCC4)n(CCc4ccccn4)c3C[C@H]2CN1C(=O)c1ccccc1	-0.386	0.842 (inactive)	-0.232 (inactive)	0.224 (inactive)	0.647 (inactive)	0.564 (inactive)	-0.803 (inactive)	-0.588 (inactive)	-0.102	0.0853	0.405 (inactive)	-0.189	-1.31	-4.83 (inactive)	0.227 (inactive)	0.247 (inactive)
O=C1O[C@@H](c2ccccc2)[C@@H](c2ccccc2)N2[C@@H](c3ccc(OCCO)cc3)[C@]3(C(=O)Nc4ccc(C#CC5(O)CCCCCC5)cc43)[C@@H](C(=O)O)[C@H]12	-0.253	-0.431 (inactive)	1.12 (inactive)	-2.17 (inactive)	1.27 (inactive)	3.11 (inactive)	0.876 (inactive)	1.06 (inactive)	-0.121	-0.148	2.23 (inactive)	0.688	-0.0628	-6.03 (inactive)	-0.167 (inactive)	0.0604 (inactive)
COc1ccc(CCNC(=O)[C@@H]2c3ccccc3C(=O)N(Cc3ccccc3OC)[C@H]2c2ccc(CO)cc2)cc1	0.851	0.528 (inactive)	-0.0684 (inactive)	1.14 (inactive)	0.264 (inactive)	-0.341 (inactive)	0.483 (inactive)	0.258 (inactive)	-0.205	-0.309	0.675 (inactive)	0.393	-0.996	-4.7 (inactive)	-0.0274 (inactive)	-0.213 (inactive)
Cc1ccc(N2C(=O)c3ccccc3[C@](C)(C(=O)NCCCN(C)C)[C@@H]2c2ccc(CO)cc2)nc1	0.218	-0.742 (inactive)	-0.296 (inactive)	0.0135 (inactive)	0.084 (inactive)	-0.764 (inactive)	-0.0003 (inactive)	-0.575 (inactive)	-0.0858	-0.158	0.0854 (inactive)	-0.495	0.165	-2.55 (inactive)	-0.229 (inactive)	-0.321 (inactive)
COc1ccc([Si](C)(C)[C@H]2[C@H](CCO)O[C@@]3(C(=O)N(Cc4cccc(N(C=O)c5ccccc5)c4)c4ccccc43)[C@@H]2C)cc1	-1.85	1.27 (inactive)	-3.37 (inactive)	0.105 (inactive)	1.45 (inactive)	4.32 (inactive)	1.61 (inactive)	1.41 (inactive)	-3.77	0.203	0.293 (inactive)	0.665	-2.57	-0.557 (inactive)	-1.73 (inactive)	-0.831 (inactive)
C=CC[C@@]1(C(=O)N(C)C)N=C(c2ccc(OCCCO)cc2)O[C@@H]1c1ccccc1CN=[N+]=[N-]	-0.0494	-0.266 (inactive)	-0.138 (inactive)	0.59 (inactive)	-0.345 (inactive)	0.586 (inactive)	0.159 (inactive)	0.374 (inactive)	-0.368	-0.163	0.161 (inactive)	0.774	-2.33	-4.32 (inactive)	-0.274 (inactive)	-0.052 (inactive)
O=C(NCC(O)CO)[C@@]1(CCS(=O)(=O)c2ccccc2)N=C(c2ccc(OCCCO)cc2)O[C@H]1c1ccccc1 (stereo partly drawn)	-0.748	-0.386 (inactive)	-0.133 (inactive)	-0.637 (inactive)	0.618 (inactive)	-0.707 (inactive)	0.107 (inactive)	-0.618 (inactive)	-0.195	0.0341	2.08 (inactive)	0.0777	-2.02	-4.76 (inactive)	-0.579 (inactive)	-0.282 (inactive)
CCCNC(=O)[C@@]1(c2ccc([N+](=O)[O-])cc2)CC(=O)N(C(C)C)[C@@H]1c1ccc(CO)cc1	0.0889	-0.324 (inactive)	-0.96 (inactive)	0.0058 (inactive)	0.373 (inactive)	-0.355 (inactive)	0.388 (inactive)	-0.508 (inactive)	0.123	0.0692	3.93 (inactive)	0.228	-0.379	-2.6 (inactive)	-0.102 (inactive)	-0.105 (inactive)
